Compound activity (PubChem BioAssay)
Rows were chosen to be rich in hits. Some 2.8% of all compounds tested hit in one or more screens of this group.
HEK293 tox = cytotoxicity counter-screen for GLP-1 receptor inverse agonists | 410,000 tested, 0.13% active | Potency, µM (highest dose often 38.3 µM), hits mostly inhibitors | HEK293 cAMP-luciferase reporter cells, luminescence, 24 h;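 note: loss of luciferase light is scored as toxicity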
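Here, cytotoxicity is scored as loss of luminescence. The MLSMR collection was tested on cells seeded in medium containing 10% Nu serum, with a 24 hr compound exposure preceded by 12 hours of culture.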
GLP1R ag = agonists of human GLP-1 receptor; P43220; HEK293 GLP-1R CRE-luciferase, luminescence, 4-6 h; cells express a hypersensitive GLP-1R form; Potency, µM (top dose mostly 45.6 µM), actives largely listed as activators; 380,000 tested, 0.007% active; AID 624172
Target sequence (P43220 whole entry, looked up): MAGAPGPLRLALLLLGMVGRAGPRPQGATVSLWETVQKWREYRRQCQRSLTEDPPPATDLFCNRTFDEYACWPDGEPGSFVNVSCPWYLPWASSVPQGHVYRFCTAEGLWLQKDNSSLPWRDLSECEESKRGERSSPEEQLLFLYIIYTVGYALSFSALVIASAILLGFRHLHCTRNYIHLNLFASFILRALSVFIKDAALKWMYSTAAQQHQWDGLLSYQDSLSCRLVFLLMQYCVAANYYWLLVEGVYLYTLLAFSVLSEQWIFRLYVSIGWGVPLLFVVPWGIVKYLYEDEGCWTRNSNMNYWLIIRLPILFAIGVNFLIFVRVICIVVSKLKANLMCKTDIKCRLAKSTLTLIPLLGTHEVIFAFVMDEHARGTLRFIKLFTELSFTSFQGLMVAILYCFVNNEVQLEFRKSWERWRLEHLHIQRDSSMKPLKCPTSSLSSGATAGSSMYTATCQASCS
BRCA1 expr up = BRCA1 expression activation; MCF7-BRCA1-FFLuc reporter, luminescence, 48 h; response scale: scaled: vehicle 0%, 10 µM genistein 100%; Potency, µM (titrated, usually from 46.1 µM), hits mostly activators; 380,000 tested, 1.1% active; AID 624202; note: nearly all actives have a fitted effect of over 80% in size
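MCF7-BRCA1-FFLuc, 2000 cells/well; 2 h attach, 37 °C/5% CO2; compound 48 h; luciferase substrate 15 min; luminescence end-point. Norm. to genistein 10 microM max activation and DMSO; concentration-response curves fitted.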
Mito fusion yeast = blocks mitochondrial division or promotes mitochondrial fusion; Potency, µM (series often up to 46.1 µM), most hits filed as activators; 320,000 tested, 0.23% active; S. cerevisiae fusion-defective mutant growth rescue, CellTiterGlo 48 h; note: nearly all actives have a fitted effect of over 45% in size
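Temperature-sensitive fusion-defective S. cerevisiae (e.g. fzo1-1, mgm1-5) were grown with compound in YPEG medium (3% ethanol, 3% glycerol) for 48 hours at 37C. Growth rescue was measured as viability by CellTiterGlo luminescence after 10 minutes at ambient.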
GLP-1R inv ag = inverse agonists of human GLP-1 receptor; P43220; HEK293 GLP-1R CRE-luciferase, luminescence, 24 h; GLP-1R form is constitutively active; Potency, µM (top dose mostly 38.3 µM), most hits filed as inhibitors; 410,000 tested, 1.6% active; note: nearly all actives have a fitted effect of over 55% in size
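Stable HEK293 clone (constitutively active GLP-1R + cAMP-response luciferase); 200 cells/uL plated, 12 h pre-culture, compound 24 hr, 37 deg C/5% CO2; detection reagent 12 min RT; luminescence.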
Of the large screens only hits and unclear results are named; the others gave an inactive call. Calls come from the whole dose curve; as a rule, active = well fitted curve in the direction sought with a large enough effect; inconclusive = small, poorly fitted or top-dose-only effect, or another doubt; inactive = no such curve, though single readings can be large; an effect the other way counts as inactive or inconclusive.

CCO[C@H]1OC(C(=O)NCc2ccccc2)=C[C@@H](c2ccc(C(F)(F)F)cc2)[C@@H]1CCCO	GLP-1R inv ag 10µM
O=C(Nc1ccc(-n2ccc(C(F)(F)F)n2)cc1)c1cccs1	BRCA1 expr up 6.3µM, GLP-1R inv ag inconclusive
COc1cc(OC)cc(C(=O)Nc2nc(CC(=O)NCc3ccc(F)cc3)cs2)c1	HEK293 tox inconclusive, GLP-1R inv ag 7.1µM
CCC(=O)c1ccc(OCC(=O)OCC(=O)Nc2cccc(S(=O)(=O)N3CCCC3)c2)cc1	none
COCCn1nnnc1CN1CCN(c2cccc(C(F)(F)F)c2)CC1	none
Cc1cc(=O)[nH]c(N=N/C(=N/Nc2ccc(O)cc2)c2ccccc2)n1	none
COc1cccc(CCNC(=O)c2cc(COc3ccc(C)c(C)c3)on2)c1OC	BRCA1 expr up 5.6µM, GLP-1R inv ag inconclusive (no result: Mito fusion yeast)
Cc1cccc(Cn2c(C(=O)OC(C)C)cc3c2ccn3C)c1	GLP-1R inv ag 5.01µM
O=C(CN1CCN(c2ccccc2Cl)CC1)NC1CCCc2ccccc21 (centres undefined)	GLP-1R inv ag 10µM
Cc1cc(C)c(S(=O)(=O)Nc2ccc3oc4c(c3c2)C(=O)CC(C)(C)C4)cc1C	GLP-1R inv ag inconclusive (no result: GLP1R ag, BRCA1 expr up, Mito fusion yeast)
Nc1ccc(CSc2ccc(Cl)cc2)c(Cl)c1	BRCA1 expr up 1.78µM, GLP-1R inv ag inconclusive (no result: Mito fusion yeast)
Cc1ccccc1C(=O)N1CCN(C(c2ccccc2)c2ccccc2)CC1	GLP-1R inv ag 8.9µM
Cc1sc2ncnc(N3CCC(C(=O)Nc4cc(Cl)ccc4Cl)CC3)c2c1C	Mito fusion yeast inconclusive, GLP-1R inv ag 10µM
Cc1ccc(S(=O)(=O)NC(C)(C)CN2CCNCC2)cc1	none
Cc1ccc(NC(=O)CNc2ccc(OC(C)C)cc2)c(C)c1	GLP-1R inv ag inconclusive
N/C(=N\OC(=O)COc1ccc(Cl)cc1)c1cccnc1	none
Cc1nn(-c2ccccc2)c(Cl)c1/C=N/NC(=O)c1ccn[nH]1	BRCA1 expr up inconclusive, GLP-1R inv ag inconclusive
COc1ccc(OC)c(NC(=O)CC2SC(=Nc3ccc(F)cc3)N(CCC3=CCCCC3)C2=O)c1 (centres undefined)	GLP-1R inv ag 4.5µM
CC(C)(C)Cc1nnc(NC(=O)c2ccc([N+](=O)[O-])cc2)s1	BRCA1 expr up 5.62µM
COc1ccc(NC(=O)CSc2nncn3c2cc2occc23)c(OC)c1	none (no result: GLP1R ag, BRCA1 expr up, Mito fusion yeast)
COc1ccc(-n2c(C)cc(/C=C3/SC(=S)N(C)C3=O)c2C)cc1	BRCA1 expr up inconclusive
COc1ccc(C2CC(c3ccc(C)cc3)=NN2C(=O)c2ccccc2)cc1 (centres undefined)	none
CCN(CC)CC#CCC(O)(c1ccccc1)c1ccc(Br)cc1 (centres undefined)	GLP-1R inv ag 10µM
O=C(CSc1nnnn1-c1ccccc1)Nc1ccc(N2CCOCC2)c(Cl)c1	none
CCOC(=O)c1c(NC(=O)Cc2cccs2)sc(C(=O)NC2CCCCC2)c1C	none
CCN(CC)CCCCN1c2ccccc2Sc2ccccc21	HEK293 tox inconclusive, GLP-1R inv ag 5µM
Oc1c(C(c2ccccc2Cl)N2CCCC2)ccc2cccnc12 (centres undefined)	GLP-1R inv ag 3.5µM
Cc1ccsc1CCN1C(=O)N(c2ccccc2)C(=O)C1CC(=O)Nc1ccc(Cl)cc1 (centres undefined)	GLP-1R inv ag 10µM (no result: GLP1R ag, BRCA1 expr up, Mito fusion yeast)
O=C(CSc1nnc(-c2ccccc2)o1)N1CCCCC1	BRCA1 expr up 3.16µM
O=c1n(Cc2ccccc2)nc2n1-c1ccccc1SC2	none
O=c1oc2cc(Cl)ccc2n1CSc1nc2ccccc2s1	BRCA1 expr up 7.9µM, GLP-1R inv ag inconclusive
CC(C)(C)C1C/C(=C/c2ccccn2)C(=O)/C(=C/c2ccccn2)C1 (centres undefined)	HEK293 tox inconclusive, GLP-1R inv ag inconclusive
CCN(CC(=O)Nc1ccc(NC(C)=O)cc1)C(=O)/C=C/c1cn(-c2ccccc2)nc1-c1cccs1	none
O=C(Nc1cc(Cl)ccc1Oc1ccccc1)C1=COCCO1	Mito fusion yeast inconclusive, GLP-1R inv ag inconclusive
COc1cc(C(=O)N/N=C(\C)Cc2ccccc2)cc(OC)c1OC	HEK293 tox inconclusive, GLP-1R inv ag inconclusive
CCOC(=O)c1c(-c2ccc(OC)cc2)csc1NC(=O)CSc1ccccc1	GLP-1R inv ag 4.5µM
O=C(Nc1ccc(N2CCCC2)cc1)c1cc2ccccc2o1	BRCA1 expr up 8.9µM
NNC(=O)c1cc(C23CC4CC(CC(C4)C2)C3)[nH]n1	none
S=C1SCN(Cc2ccco2)CN1Cc1ccco1	HEK293 tox inconclusive, GLP-1R inv ag 5.62µM
Cc1csc(Nc2ccc(Cl)cc2)n1	BRCA1 expr up inconclusive
Cc1nnc(SCC(=O)N2c3ccccc3C(C)(c3ccccc3)CC2(C)C)s1 (centres undefined)	Mito fusion yeast 15.8µM
Cc1[nH]nc(N)c1N=Nc1ccc(Br)cc1	none (no result: HEK293 tox, GLP1R ag, BRCA1 expr up, GLP-1R inv ag)
CCOC(=O)c1c(C)[nH]c(C(=O)OCC(=O)Nc2sccc2C(N)=O)c1C	HEK293 tox inconclusive, GLP-1R inv ag 11µM
O=C(CN1CCN(S(=O)(=O)c2ccc(Br)cc2)CC1)Nc1ccc2c(c1)OCCO2	GLP-1R inv ag inconclusive
O=C(Nc1ccc2c(c1)OCO2)c1cccc(Cl)c1	BRCA1 expr up 11.2µM
CCNC(=O)C1(C)CCCN(Cc2ccc(Oc3ccccc3)cc2)C1 (centres undefined)	GLP-1R inv ag 10µM (no result: Mito fusion yeast)
CC(NC(=O)NC12CC3CC(CC(C3)C1)C2)c1ccc2c(c1)OCO2 (centres undefined)	GLP-1R inv ag 11µM
CC(/C=N/Nc1nnc(C)c(=O)[nH]1)=C\c1ccccc1	BRCA1 expr up 10µM
COc1ccc(C(=O)NCC(=O)N2CCCC(C(F)(F)F)C2)cc1OC (centres undefined)	none
Cc1ccc(N(CC(=O)Nc2ccc(C)c(Cl)c2)S(=O)(=O)c2cccs2)cc1	none (no result: Mito fusion yeast)
CCSc1cc(N2CC(C)OC(C)C2)nc(-c2ccccc2Cl)n1 (centres undefined)	GLP-1R inv ag 10µM
COC(=O)/C=C1\OCc2cc(OC)c(OCc3ccccc3)cc21	none (no result: GLP1R ag, BRCA1 expr up, Mito fusion yeast)
O=C(c1cc2c(s1)CCCC2)N1CCN(S(=O)(=O)c2ccccc2C(F)(F)F)CC1	GLP-1R inv ag 10µM
Cc1ccc(NC(=O)CN2CCCC2c2cccs2)cc1S(=O)(=O)N1CCCCC1 (centres undefined)	GLP-1R inv ag 4.47µM
COc1cccc(NC(=O)COC(=O)c2ccccc2C(=O)N(C)c2ccccc2)c1	HEK293 tox inconclusive
O=c1cc(CSc2nnc(NC3CCCCC3)s2)nc2sccn12	none
